“And” between values parts separate entries of the source, which are not always exact repeats. Equal entries are not always repeated. Unmarked numbers belong to inactive results. Inconclusive results are not listed. The source made the active and inactive calls. Unless noted, calls follow the shape of the dose curve; as a rule, active = well fitted curve in the direction sought with a large enough effect in the repeat runs; inconclusive = weak or mixed curves; inactive = no such curve, though single readings can be large; an effect the other way counts as inactive or inconclusive.

The nature of experiment [1]: qHTS assay to identify small molecule agonists of the hypoxia (HIF-1) signaling pathway - cell viability counter screen (AID 1224844; calls by dose curve; also: nearly all actives have a fitted effect of over 50% in size; also: potency is read from the fitted curve at half-maximal effect). The essentials: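 HRE-bla ME-180 cells in medium with 0.5% dialyzed FBS were preincubated 5 hrs at 37C, exposed to compounds for 17 hrs, then viability was read as CellTiter-Glo luminescence after 30 min at room temperature, in the reporter wells.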
On the technique in general: Quantitative high-throughput screening tests each substance at several concentrations.

The nature of experiment [2]: qHTS assay to identify small molecule agonists of the hypoxia (HIF-1) signaling pathway (AID 1224846; active = well fitted activation curve with a large enough effect in the signal ratio in the repeat runs, not every such curve was filed as active; the % refers to the signal ratio). The essentials: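 HRE-bla ME-180 cells (beta-lactamase reporter under hypoxia response element) were plated at 2,000 cells/well in medium with 0.5% dialyzed FBS, rested 5 hrs, then given compounds in DMSO for 17 hrs at 37C, 5% CO2. Reporter induction was read with CCF4-AM FRET substrate.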

Experiment [3] in a line: qHTS assay to identify small molecule agonists of H2AX - cell viability counter screen (AID 1224847; calls by dose curve; also: nearly all actives have a fitted effect of over 30% in size; also: potency is read from the fitted curve at half-maximal effect). The essentials:
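Cytotoxicity counter screen in wild-type CHO-K1 cells: a 3 hr compound treatment at 37C across 15 concentrations, followed by CellTiter-Glo luminescence to gauge viable cells.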

The nature of experiment [4]: qHTS RealTime-Glo MT Cell Viability Assay in HepG2 cells - 24 hour (AID 1224867). Also: nearly all actives have a fitted effect of over 50% in size. Also: potency is read from the fitted curve at half-maximal effect. The essentials: (§1)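 HepG2 suspension premixed with RealTime-Glo reagents is plated at 600 cells per well and left 5 h at 37 C/5% CO2. Compounds in DMSO then go in, and bioluminescence reflecting viable cell number is recorded over 40 h.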
A short description of experiment [5]: qHTS RealTime-Glo MT Cell Viability Assay in HEK293 cells - 32 hour (AID 1224868). Also: nearly all actives have a fitted effect of over 50% in size. Also: potency is read from the fitted curve at half-maximal effect. The essentials:
(§2)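 Reads taken at 0, 8, 16, 24, 32 and 40 h from the same wells. HEK293 cells (600/well) carried RealTime-Glo reagents from seeding, with compound added after a 5 h settle at 37 C.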

A short description of experiment [6]: A CellTox Green Cytotoxicity Assay to monitor cytotoxicity in HEK293 cells - 0 hour (AID 1224869). Also: nearly all actives have a fitted effect of over 50% in size. The essentials: (§3)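 HEK293 cells premixed with CellTox Green dye were seeded at 600 cells/well and left 5 h at 37 C/5% CO2 before pin transfer of 23 nL compound in DMSO. Fluorescence from dye bound to dead-cell DNA was read during 40 h treatment.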
Experiment [7] in a line: qHTS RealTime-Glo MT Cell Viability Assay in HepG2 cells - 40 hour (AID 1224870). Also: nearly all actives have a fitted effect of over 50% in size. Also: potency is read from the fitted curve at half-maximal effect. The essentials:
(§4)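 HepG2 cells (600/well) mixed with RealTime-Glo MT reagent, settled 5 h at 37 C/5% CO2 before compound addition. Nonlytic NanoLuc luminescence from viable-cell prosubstrate reduction read repeatedly during 40 h treatment at 37 C.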

Experiment [8] in a line: A CellTox Green Cytotoxicity Assay to monitor cytotoxicity in HEK293 cells - 40 hour (AID 1224871). Also: nearly all actives have a fitted effect of over 45% in size. Also: potency is read from the fitted curve at half-maximal effect. The essentials: as §3
A short description of experiment [9]: qHTS RealTime-Glo MT Cell Viability Assay in HEK293 cells - 16 hour (AID 1224872). Also: nearly all actives have a fitted effect of over 50% in size. Also: potency is read from the fitted curve at half-maximal effect. The essentials: as §2
Experiment [10] can be described thus: qHTS RealTime-Glo MT Cell Viability Assay in HepG2 cells - 8 hour (AID 1224873). Also: nearly all actives have a fitted effect of over 55% in size. Also: potency is read from the fitted curve at half-maximal effect. The essentials: as §4
Experiment [11] is described as follows: qHTS RealTime-Glo MT Cell Viability Assay in HEK293 cells - 40 hour (AID 1224874). Also: nearly all actives have a fitted effect of over 50% in size. Also: potency is read from the fitted curve at half-maximal effect. Particulars: RealTime-Glo luminescence; max response: active compounds read low. The essentials: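 HEK293 cells mixed with RealTime-Glo reagents (NanoLuc plus cell-permeant prosubstrate) at 600 cells/well, preincubated 5 h at 37 C/5% CO2, then given 23 nL compound in DMSO. Nonlytic luminescence from viable cells was read at 0, 8, 16, 24, 32 and 40 h.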

Experiment [12] can be described thus: A CellTox Green Cytotoxicity Assay to monitor cytotoxicity in HEK293 cells - 24 hour (AID 1224875). Also: nearly all actives have a fitted effect of over 45% in size. The essentials: as §3
Experiment [13] is described as follows: A CellTox Green Cytotoxicity Assay to monitor cytotoxicity in HepG2 cells - 16 hour (AID 1224876). Also: nearly all actives have a fitted effect of over 45% in size. Also: potency is read from the fitted curve at half-maximal effect. The essentials: (§5)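 HepG2 cells were seeded together with the CellTox Green dye at 600 cells/well, left 5 h at 37 C/5% CO2, then given compounds in DMSO. Fluorescence from dye bound to dead-cell DNA was read repeatedly over 40 h of treatment at 37 C.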
A short description of experiment [14]: qHTS RealTime-Glo MT Cell Viability Assay in HepG2 cells - 32 hour (AID 1224877). Also: nearly all actives have a fitted effect of over 55% in size. Also: potency is read from the fitted curve at half-maximal effect. The essentials:
as §1

The nature of experiment [15]: A CellTox Green Cytotoxicity Assay to monitor cytotoxicity in HepG2 cells - 24 hour (AID 1224878). Also: nearly all actives have a fitted effect of over 45% in size. Also: potency is read from the fitted curve at half-maximal effect. The essentials:
as §5

Experiment [16] can be described thus: A CellTox Green Cytotoxicity Assay to monitor cytotoxicity in HepG2 cells - 40 hour (AID 1224879). Also: nearly all actives have a fitted effect of over 40% in size. Also: potency is read from the fitted curve at half-maximal effect. The essentials:
as §5

Experiment [17] can be described thus: qHTS assay to identify small molecule agonists of H2AX (AID 1224845; active = well fitted activation curve with a large enough effect in the signal ratio in the repeat runs, not every such curve was filed as active; the % refers to the signal ratio). The essentials: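 Wild-type CHO-K1 cells, plated overnight, exposed 3hr at 37C to 15 concentrations (0.76% DMSO final). Lysed, then HTRF anti-pH2AX (S139) cryptate and anti-H2AX-d2 antibodies, 24 hr room temperature; 665/620 nm emission read.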
Experiment [18] can be described thus: qHTS assay to identify small molecule antagonists of the estrogen related receptor (ERR) signaling pathway from Tox21 library (AID 1224848). Also: nearly all actives have a fitted effect of over 50% in size. Also: potency is read from the fitted curve at half-maximal effect. The essentials: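 Luminescent reporter read-out (ONE-Glo) from NTP's ERR cell line after 18 h treatment at 37 C with DMSO-dissolved Tox21 compounds; cells pre-plated 6 h beforehand at 2,000 per well.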
Experiment [19] in a line: qHTS assay to identify small molecule agonists of the estrogen related receptor (ERR) signaling pathway from Tox21 library (AID 1224849; calls by dose curve; also: nearly all actives have a fitted effect of over 15% in size). As to conditions: ERR reporter cell line, ONE-Glo luciferase, 18 h; at 92.4 µM (top of the series) unless noted. The essentials:
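ERR reporter cell line (NTP) seeded, rested 6 h at 37 C/5% CO2, then pinned with Tox21 compounds in DMSO. After 18 h at 37 C, ONE-Glo luciferase luminescence was read following 30 min at room temperature.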
% is scaled to controls: 0 for no effect and ±100 for the full control effect.

Take `Nc1ccc(N=Nc2ccc(-c3ccc(N=Nc4c(S(=O)(=O)O)cc5cc(S(=O)(=O)O)c(N=Nc6ccccc6)c(O)c5c4N)cc3)cc2)c(N)c1`: the Potency result in [1], in experiment [4], in [5], in experiment [6], in experiment [7] and in experiment [8] was “inactive” each time. Moreover, the Potency result in experiment [9], in experiment [10], in experiment [12], in experiment [13], in experiment [14] and in [15] was “inactive” each time. Also, the Potency entry in [16] is “inactive”. Further, in experiment [2], the outcome was inactive. Also, in experiment [3], the Potency was 11.5 µM (active). For the same compound, the max response in experiment [11] is 23.2%.
In the case of `NC(=O)C(Cl)(Cl)Cl`, the Potency entry in [1], in experiment [17], in experiment [3], in experiment [5], in experiment [6] and in [7] was “inactive” throughout. Besides, the Potency result in experiment [8], in experiment [9], in experiment [12], in experiment [13], in [14] and in experiment [15] was “inactive” throughout. The Potency entry in experiment [16] is “inactive”. The outcome in experiment [2] was inactive. In experiment [11], the max response was 16.8%.
With `C[C@]12CC[C@H]3[C@@H](CCC4=CC(=O)CC[C@@H]43)[C@@H]1CC[C@@H]2OC(=O)CCC1CCCCC1`, the Potency result in [1], in experiment [4], in experiment [5], in experiment [6], in experiment [7] and in experiment [8] was “inactive” in each case. In addition, the Potency entry in experiment [9], in experiment [10], in experiment [12], in experiment [13], in experiment [14] and in experiment [15] was “inactive” in each case. Also, the Potency result in experiment [16] was “inactive”. Also, the compound was classed as inactive in experiment [2]. In [11], the max response was -18.6%.
Take `COCCOCCO`: the Potency result in experiment [18], in experiment [4], in experiment [5], in experiment [6], in [7] and in experiment [8] was “inactive” throughout. The Potency result in experiment [10], in experiment [12], in experiment [13], in experiment [14], in [15] and in experiment [16] was “inactive” throughout. Also, the activity change, positive = activation in experiment [19] was 18.2% (active).
`O=C(O)C(F)(F)C(F)(F)C(F)(F)C(F)(F)C(F)(F)C(F)(F)C(F)(F)C(F)(F)C(F)(F)C(F)(F)F`: the Potency entry in experiment [17], in experiment [3], in experiment [18], in experiment [4], in experiment [5] and in experiment [6] was “inactive” each time. Moreover, the Potency entry in experiment [8], in experiment [9] and in experiment [12] was “inactive” each time. Besides, in experiment [2], the compound was called inactive. The activity change, positive = activation in [19] was 8.05%. In experiment [11], the max response is 13.9%.
Regarding `O=NN1CCNCC1`, the Potency entry in experiment [17], in [3], in experiment [4], in experiment [5], in experiment [6] and in experiment [7] was “inactive” throughout. For the same compound, the Potency result in experiment [8], in experiment [9], in experiment [10], in [12], in experiment [13] and in experiment [14] was “inactive” each time. For the same compound, the Potency entry in [15] and in experiment [16] was “inactive” in each case. For the same compound, in [2], the compound was called inactive. The max response in [11] is 9.64%.
On to `IC(I)=C(I)I`, for which the Potency in [1] was 11 µM (active); in experiment [3] it was 31.8 µM (active); in [18], 19.3 µM (active); in experiment [4] it was 0.549 µM (active); in [5] it was 6.92 µM (active); in experiment [7], 0.347 µM (active). In addition, the Potency is 54.9 µM (active) in [8]; 9.77 µM (active) in experiment [9]; 1.55 µM (active) in experiment [10]; 6.16 µM (active) in experiment [11]; 24.5 µM (active) in experiment [13]; 0.436 µM (active) in experiment [14]. Moreover, the Potency in [15] was 19.5 µM (active); in [16], 12.3 µM (active). Further, the activity change, positive = activation in experiment [19] is -75.2%. In addition, the Potency entry in experiment [6] is “inactive”.
Take `[CH3][Sn]([CH3])([Cl])[Cl]`: the Potency result in experiment [17], in [4], in experiment [6], in experiment [8], in experiment [10] and in [12] was “inactive” throughout. Further, the Potency result in [13], in experiment [14] and in [15] was “inactive” each time. In addition, the Potency in experiment [18] was 69.7 µM (active) and 61.1 µM (active). In addition, in experiment [19], the activity change, positive = activation was -70.4% and -43.3%.

The values are drawn from PubChem BioAssay (Tox21).
